Experiments:
Assay in all cases: log2 ratio of Biotin-Ahx-Ub-VS probe labelling (fragment/DMSO); higher = less target engagement (more negative = stronger competition), active = hit call of the paper (q ≤ 0.05, log2 ratio ≤ -1)
Conditions in all cases: compound concentration: 200 uM; treatment time: 3 h
USP19 = molecular target: T1, USP19 (UniProt O94966)
T1 sequence (whole entry): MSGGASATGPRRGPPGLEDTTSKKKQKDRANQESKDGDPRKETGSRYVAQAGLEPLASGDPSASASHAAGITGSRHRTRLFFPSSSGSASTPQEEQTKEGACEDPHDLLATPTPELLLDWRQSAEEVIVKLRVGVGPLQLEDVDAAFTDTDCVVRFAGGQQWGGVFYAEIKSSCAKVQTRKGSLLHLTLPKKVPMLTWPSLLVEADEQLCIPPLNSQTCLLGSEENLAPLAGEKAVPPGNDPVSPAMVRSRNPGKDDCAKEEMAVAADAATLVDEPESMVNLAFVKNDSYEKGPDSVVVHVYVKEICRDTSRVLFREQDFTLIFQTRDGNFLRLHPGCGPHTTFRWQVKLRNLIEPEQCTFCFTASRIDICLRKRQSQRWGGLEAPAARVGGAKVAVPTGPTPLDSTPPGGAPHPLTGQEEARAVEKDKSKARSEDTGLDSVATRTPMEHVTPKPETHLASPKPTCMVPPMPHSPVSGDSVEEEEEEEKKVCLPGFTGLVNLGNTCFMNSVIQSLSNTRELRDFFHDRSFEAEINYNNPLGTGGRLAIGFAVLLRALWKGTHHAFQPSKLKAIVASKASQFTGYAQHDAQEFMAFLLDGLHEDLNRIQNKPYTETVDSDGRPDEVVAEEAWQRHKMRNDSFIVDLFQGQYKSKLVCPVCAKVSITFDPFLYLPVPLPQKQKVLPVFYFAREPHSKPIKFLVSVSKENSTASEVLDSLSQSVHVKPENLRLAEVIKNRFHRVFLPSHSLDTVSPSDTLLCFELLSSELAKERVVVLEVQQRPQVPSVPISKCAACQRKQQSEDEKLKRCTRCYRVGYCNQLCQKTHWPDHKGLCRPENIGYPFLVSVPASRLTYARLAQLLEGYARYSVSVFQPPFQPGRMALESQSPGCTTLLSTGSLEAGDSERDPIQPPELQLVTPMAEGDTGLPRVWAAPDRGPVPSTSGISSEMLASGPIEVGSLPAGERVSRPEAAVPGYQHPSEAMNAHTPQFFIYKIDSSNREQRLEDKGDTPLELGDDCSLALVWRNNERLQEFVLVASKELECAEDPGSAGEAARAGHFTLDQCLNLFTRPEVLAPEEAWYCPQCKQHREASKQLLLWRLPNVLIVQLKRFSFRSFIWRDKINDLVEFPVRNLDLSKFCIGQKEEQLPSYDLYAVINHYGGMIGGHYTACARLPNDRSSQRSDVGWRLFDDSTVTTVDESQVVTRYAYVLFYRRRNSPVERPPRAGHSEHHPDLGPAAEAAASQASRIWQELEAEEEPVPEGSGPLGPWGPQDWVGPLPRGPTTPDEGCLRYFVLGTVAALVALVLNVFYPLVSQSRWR
Outline: (§1)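 Average log2 ratios of fragment over vehicle were obtained by unpaired t-test from global-median-normalised Spectronaut label-free quantities. Proteins with ≥2 unique peptides were included. HEK293T lysate (495 µg per sample) was treated in triplicate with fragment at 200 µM or vehicle for 3 h, then with Biotin-Ahx-Ub-VS at 0.5 µM final for 1 h, and labelled DUBs were NeutrAvidin-enriched and run by diaPASEF LC-MS/MS.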

USP22 = molecular target: T2, USP22 (UniProt Q9UPT9)
T2 sequence (whole entry): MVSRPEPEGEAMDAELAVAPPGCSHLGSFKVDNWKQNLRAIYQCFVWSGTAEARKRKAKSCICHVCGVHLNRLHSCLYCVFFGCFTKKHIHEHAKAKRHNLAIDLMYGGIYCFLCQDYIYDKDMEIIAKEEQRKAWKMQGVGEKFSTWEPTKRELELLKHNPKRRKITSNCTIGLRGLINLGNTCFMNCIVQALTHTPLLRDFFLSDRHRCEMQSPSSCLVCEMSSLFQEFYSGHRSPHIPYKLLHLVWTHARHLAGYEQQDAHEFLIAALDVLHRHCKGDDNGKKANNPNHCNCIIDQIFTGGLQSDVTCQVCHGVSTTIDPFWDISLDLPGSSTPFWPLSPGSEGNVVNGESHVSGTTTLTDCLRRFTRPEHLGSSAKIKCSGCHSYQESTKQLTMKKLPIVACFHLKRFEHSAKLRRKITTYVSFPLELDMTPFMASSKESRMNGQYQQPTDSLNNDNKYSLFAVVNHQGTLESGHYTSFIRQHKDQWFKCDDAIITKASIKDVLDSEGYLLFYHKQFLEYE
Outline: as §1

USP24 = USP24 (UniProt Q9UPU5)
USP24, sequence (Q9UPU5 whole entry): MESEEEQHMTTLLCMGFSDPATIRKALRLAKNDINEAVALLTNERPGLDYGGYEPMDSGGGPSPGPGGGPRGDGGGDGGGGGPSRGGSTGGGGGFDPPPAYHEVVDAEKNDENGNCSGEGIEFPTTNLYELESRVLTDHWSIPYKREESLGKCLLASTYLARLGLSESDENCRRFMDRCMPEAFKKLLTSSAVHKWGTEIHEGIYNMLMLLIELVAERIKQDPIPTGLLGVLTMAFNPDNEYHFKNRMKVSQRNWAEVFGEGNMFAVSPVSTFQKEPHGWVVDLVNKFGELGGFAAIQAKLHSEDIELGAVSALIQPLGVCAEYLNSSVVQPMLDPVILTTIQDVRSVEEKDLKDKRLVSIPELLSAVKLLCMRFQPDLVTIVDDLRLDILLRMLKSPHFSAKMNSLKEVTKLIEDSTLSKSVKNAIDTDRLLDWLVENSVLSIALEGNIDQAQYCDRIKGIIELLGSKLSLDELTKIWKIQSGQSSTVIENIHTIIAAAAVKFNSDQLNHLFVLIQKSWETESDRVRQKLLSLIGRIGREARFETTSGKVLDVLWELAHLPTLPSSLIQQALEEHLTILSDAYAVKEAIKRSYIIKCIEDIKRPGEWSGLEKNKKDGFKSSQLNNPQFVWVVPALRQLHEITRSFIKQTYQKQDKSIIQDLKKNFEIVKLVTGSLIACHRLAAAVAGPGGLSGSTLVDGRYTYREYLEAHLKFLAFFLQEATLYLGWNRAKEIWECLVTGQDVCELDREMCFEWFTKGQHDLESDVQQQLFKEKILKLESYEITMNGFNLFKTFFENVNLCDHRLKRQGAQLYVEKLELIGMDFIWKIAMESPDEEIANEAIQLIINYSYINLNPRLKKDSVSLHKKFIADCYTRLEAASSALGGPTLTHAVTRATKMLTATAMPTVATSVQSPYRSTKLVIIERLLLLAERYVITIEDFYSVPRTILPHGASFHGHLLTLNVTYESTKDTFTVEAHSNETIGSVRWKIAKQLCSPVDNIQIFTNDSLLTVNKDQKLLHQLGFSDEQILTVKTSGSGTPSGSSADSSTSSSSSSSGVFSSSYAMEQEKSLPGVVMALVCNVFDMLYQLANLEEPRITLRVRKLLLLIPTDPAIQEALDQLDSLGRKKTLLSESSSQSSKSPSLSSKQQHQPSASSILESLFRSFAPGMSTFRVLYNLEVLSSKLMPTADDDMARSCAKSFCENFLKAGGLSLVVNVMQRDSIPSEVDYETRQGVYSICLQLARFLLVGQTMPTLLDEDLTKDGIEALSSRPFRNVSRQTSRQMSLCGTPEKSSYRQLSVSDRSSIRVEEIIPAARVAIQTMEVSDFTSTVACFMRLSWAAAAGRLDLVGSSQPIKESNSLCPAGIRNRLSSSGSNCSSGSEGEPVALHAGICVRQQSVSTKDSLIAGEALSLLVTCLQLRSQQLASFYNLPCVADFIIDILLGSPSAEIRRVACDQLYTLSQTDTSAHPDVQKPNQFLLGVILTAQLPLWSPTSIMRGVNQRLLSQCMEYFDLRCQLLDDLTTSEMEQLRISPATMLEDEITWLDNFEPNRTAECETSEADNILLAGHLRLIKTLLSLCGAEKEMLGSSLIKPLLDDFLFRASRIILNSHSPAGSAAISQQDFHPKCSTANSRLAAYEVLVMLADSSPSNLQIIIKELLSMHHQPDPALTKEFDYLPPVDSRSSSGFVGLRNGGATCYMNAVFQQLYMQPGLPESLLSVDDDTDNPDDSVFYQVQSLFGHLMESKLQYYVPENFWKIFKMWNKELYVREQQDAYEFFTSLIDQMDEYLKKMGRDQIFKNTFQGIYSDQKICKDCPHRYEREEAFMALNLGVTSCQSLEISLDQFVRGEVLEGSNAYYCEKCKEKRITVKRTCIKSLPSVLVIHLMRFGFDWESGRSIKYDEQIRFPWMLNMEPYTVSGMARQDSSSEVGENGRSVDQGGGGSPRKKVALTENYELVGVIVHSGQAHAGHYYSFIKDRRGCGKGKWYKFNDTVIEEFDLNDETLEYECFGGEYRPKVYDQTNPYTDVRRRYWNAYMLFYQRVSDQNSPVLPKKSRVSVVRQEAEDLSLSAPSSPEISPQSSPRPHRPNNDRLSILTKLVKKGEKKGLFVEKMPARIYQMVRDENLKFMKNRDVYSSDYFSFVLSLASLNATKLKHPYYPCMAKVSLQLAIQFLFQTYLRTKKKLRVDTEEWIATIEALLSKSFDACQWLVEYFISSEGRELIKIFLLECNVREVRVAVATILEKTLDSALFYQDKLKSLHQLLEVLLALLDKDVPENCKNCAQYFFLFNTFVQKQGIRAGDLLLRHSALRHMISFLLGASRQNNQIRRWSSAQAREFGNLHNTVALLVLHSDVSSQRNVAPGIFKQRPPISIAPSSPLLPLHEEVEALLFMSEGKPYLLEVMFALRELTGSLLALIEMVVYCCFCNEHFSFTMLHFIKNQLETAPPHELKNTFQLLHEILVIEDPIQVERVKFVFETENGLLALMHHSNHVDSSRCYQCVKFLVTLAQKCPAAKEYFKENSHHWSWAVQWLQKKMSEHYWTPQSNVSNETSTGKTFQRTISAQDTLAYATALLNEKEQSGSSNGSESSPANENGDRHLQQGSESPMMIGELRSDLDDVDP
Outline: as §1

USP25 = molecular target: T3, USP25 (UniProt Q9UHP3)
T3 sequence (whole entry): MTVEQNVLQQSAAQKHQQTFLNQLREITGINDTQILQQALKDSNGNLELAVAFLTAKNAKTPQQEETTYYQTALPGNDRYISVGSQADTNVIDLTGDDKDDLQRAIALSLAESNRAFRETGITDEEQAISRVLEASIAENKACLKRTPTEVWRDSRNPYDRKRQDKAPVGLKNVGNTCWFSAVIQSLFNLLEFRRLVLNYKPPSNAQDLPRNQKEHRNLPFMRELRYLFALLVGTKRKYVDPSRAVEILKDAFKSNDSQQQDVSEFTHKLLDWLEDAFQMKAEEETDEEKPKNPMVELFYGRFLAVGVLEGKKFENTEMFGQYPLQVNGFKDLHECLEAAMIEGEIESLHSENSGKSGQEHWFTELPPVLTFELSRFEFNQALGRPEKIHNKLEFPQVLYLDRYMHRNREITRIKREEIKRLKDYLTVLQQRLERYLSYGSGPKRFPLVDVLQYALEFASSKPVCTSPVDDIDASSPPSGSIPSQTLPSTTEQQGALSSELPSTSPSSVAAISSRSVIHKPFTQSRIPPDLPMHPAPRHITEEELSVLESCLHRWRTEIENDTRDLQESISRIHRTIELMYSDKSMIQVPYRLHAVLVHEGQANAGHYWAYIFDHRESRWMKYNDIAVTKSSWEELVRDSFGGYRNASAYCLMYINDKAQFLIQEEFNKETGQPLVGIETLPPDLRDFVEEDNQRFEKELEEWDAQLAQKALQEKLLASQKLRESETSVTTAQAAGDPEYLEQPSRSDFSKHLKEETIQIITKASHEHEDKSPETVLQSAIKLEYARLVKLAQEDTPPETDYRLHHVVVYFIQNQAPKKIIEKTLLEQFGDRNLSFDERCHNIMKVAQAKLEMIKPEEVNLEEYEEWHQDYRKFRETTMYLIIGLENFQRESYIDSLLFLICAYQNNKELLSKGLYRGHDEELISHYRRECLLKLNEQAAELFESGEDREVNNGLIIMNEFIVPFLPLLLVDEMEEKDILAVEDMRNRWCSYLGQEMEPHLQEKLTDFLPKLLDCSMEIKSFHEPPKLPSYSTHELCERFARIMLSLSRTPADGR
Outline: as §1

USP28 = molecular target: T4, USP28 (UniProt Q96RU2)
T4 sequence (whole entry): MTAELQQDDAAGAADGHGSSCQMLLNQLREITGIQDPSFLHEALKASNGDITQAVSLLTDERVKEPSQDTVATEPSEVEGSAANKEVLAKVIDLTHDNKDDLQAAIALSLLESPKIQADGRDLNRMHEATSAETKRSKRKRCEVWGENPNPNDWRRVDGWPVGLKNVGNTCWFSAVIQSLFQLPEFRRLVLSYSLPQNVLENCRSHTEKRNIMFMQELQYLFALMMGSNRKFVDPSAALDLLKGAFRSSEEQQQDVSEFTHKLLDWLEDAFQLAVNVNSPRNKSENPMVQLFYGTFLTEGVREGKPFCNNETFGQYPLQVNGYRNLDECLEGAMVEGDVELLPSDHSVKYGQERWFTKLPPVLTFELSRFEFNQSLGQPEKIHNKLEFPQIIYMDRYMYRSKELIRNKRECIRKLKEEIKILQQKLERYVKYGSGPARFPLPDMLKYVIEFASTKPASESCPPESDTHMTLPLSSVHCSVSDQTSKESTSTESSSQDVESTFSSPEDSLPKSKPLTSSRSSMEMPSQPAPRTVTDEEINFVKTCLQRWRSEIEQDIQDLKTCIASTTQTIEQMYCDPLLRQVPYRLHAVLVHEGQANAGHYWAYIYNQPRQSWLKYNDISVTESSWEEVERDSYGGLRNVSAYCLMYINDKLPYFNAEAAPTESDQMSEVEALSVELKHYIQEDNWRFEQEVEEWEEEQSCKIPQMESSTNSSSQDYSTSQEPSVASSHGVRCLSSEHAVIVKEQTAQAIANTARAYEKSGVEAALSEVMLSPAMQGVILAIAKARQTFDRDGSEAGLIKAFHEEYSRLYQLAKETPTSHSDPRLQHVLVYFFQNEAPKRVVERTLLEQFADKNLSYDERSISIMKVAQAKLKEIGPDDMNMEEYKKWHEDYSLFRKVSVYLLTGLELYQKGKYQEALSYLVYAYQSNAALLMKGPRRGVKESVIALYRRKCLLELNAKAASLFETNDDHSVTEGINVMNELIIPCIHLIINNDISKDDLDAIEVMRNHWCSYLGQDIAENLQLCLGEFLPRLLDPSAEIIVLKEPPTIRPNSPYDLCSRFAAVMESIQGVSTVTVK
Outline: as §1

Measured: log2 ratio of Biotin-Ahx-Ub-VS probe labelling

O=C(CCl)N1CCC(c2noc3cc(F)ccc23)CC1
inactive: USP19 -0.49 | USP22 -0.492 | USP24 -0.986 | USP25 -0.302 | USP28 -0.607

From the supplement of paper PMC11732987, “Enantioselective OTUD7B fragment discovery through chemoproteomics screening and high-throughput optimisation” (Communications Chemistry, 2025)
